For some assays here: Entries with a potency or affinity are not part of this list. Calls of active or inactive are those of the source.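 Rule for the calls, unless noted: active = signal rise over 3 SD above mean of control wells given weak agonist, in both repeats and first screen; inactive = the rest.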
Experiments:
[1] = test system: TRPC4 beta (transient receptor potential cation channel C4), mouse; test: activators of mouse TRPC4 channel, confirmation, cell-based, Fluo4 calcium, HEK293 TRPC4beta/mu-opioid, duplicates, 10 µM (AID 2426;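 active = fluorescence ratio normalized to control raised more than 50% in primary screen plus both repeat runs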); settings: Fluo4 calcium fluorescence, at 10 µM; active compounds read high
[2] = test system: transient receptor potential cation channel C4 beta (TRPC4), mouse; test: activators of mouse TRPC4 channel, confirmation, cell-based, second round, Fluo4, HEK293 TRPC4beta/mu-opioid, 1 µM (AID 2461;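 active = primary screen active and over 50% activation in each of two duplicate runs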); settings: Fluo4 calcium fluorescence, at 1 µM; active compounds read high
[3] = test system: TRPC4 (transient receptor potential cation channel C4 beta), mouse; test: positive allosteric modulators of mouse TRPC4, confirmation, cell-based, second round, Fluo-4, HEK293 TRPC4beta/mu-opioid, 1 µM (AID 2554;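 active = primary screen hit whose fluorescence ratio, in both repeats, exceeds the weak agonist control mean by 3 SD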); settings: DAMGO EC20, Fluo-4 calcium flux, at 1 µM; active compounds read high
[4] = test system: TRPC4 beta (transient receptor potential cation channel C4), mouse; test: positive allosteric modulators of mouse TRPC4, confirmation, cell-based, Fluo-4, HEK293 TRPC4beta/mu-opioid (AID 2555;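 active = primary screen hit whose calcium fluorescence ratio, in both repeats, exceeds the weak agonist control mean by 3 SD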); settings: DAMGO EC20, Fluo-4 calcium flux, at 10 µM; active compounds read high
[5] = biological target: Short transient receptor potential channel 4 (Mus musculus) (UniProt Q9QUQ5); test: inhibitors of mouse TRPC4 channel, confirmation, cell-based, Fluo4, HEK293 TRPC4beta/mu-opioid (AID 2636;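 active = calcium signal cut by more than 3 SD below the full-agonist control yet still positive, in both repeats and the earlier primary screen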); settings: DAMGO, Fluo4 calcium flux, at 10 µM; active compounds read high
Sequence of Short transient receptor potential channel 4 (Mus musculus) (Q9QUQ5 whole entry, looked up): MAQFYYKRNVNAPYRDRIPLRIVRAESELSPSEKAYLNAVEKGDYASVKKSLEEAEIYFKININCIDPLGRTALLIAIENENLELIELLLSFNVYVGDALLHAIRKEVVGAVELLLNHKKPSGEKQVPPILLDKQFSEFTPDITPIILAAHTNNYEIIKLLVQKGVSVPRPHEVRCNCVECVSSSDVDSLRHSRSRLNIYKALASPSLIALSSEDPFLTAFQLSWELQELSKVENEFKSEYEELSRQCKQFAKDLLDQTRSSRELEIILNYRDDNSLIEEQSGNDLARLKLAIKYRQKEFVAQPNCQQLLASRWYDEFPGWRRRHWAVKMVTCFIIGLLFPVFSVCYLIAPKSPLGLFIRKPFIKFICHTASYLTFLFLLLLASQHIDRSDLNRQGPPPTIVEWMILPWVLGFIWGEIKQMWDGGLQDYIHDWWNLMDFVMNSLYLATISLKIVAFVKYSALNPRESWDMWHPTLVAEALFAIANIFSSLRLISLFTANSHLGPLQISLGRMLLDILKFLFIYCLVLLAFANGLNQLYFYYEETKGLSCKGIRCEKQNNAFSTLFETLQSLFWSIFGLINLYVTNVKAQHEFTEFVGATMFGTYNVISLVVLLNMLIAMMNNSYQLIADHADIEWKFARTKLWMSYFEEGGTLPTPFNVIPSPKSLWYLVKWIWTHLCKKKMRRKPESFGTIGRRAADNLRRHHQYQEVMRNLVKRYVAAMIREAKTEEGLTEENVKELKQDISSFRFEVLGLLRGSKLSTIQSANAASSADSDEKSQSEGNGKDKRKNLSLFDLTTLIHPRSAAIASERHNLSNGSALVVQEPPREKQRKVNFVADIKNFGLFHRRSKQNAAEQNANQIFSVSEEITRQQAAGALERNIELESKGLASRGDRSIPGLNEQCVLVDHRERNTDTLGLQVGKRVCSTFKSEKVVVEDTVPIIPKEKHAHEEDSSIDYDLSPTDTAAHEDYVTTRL

[6] = biological target: Short transient receptor potential channel 4 (Mus musculus) (UniProt Q9QUQ5); test: inhibitors of mouse TRPC4 channel, confirmation, cell-based, second round, Fluo4, HEK293 TRPC4beta/mu-opioid, 1 µM (AID 2637;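 active = calcium signal ratio cut to more than 3 SD under the fully stimulated control mean yet still positive, in both repeats and the primary screen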;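 for inhibition: percent of integrated ratio relative to wells lacking test compound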); settings: Fluo4 calcium flux, DAMGO, at 1 µM; active compounds read high
[7] = biological target: Short transient receptor potential channel 4 (Mus musculus) (UniProt Q9QUQ5); test: mouse TRPC4 channel activators, dose response, cell-based, HEK293 TRPC4/mu-opioid, Fluo-4 calcium (AID 434937;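 active = primary screen activator hit with a dose response curve and TRPC4 channel activation at any tested dose; inactive = no activation, no dose response, or not a primary hit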); settings: HEK293 TRPC4 cells, Fluo-4 calcium fluorescence ratio; series mostly up to 20 µM
[8] = biological target: Short transient receptor potential channel 4 (Mus musculus) (UniProt Q9QUQ5); test: TRPC4 positive allosteric modulators, dose response, cell-based, HEK293 TRPC4/mu-opioid, Fluo-4 calcium, EC20 DAMGO (AID 434941;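 active = earlier screen potentiator hit that boosts the TRPC4 ion channel at some dose, with a dose response; inactive = no potentiation, no dose response, or not a prior hit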;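 note: calcium entry triggered by an EC20 dose of DAMGO at the co-expressed mu-opioid receptor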); settings: HEK293 TRPC4/mu-opioid cells, Fluo-4 calcium fluorescence; series mostly up to 20 µM
[9] = biological target: Short transient receptor potential channel 4 (Mus musculus) (UniProt Q9QUQ5); test: mouse TRPC4 channel inhibitors, dose response, cell-based, HEK293 TRPC4/mu-opioid, Fluo-4 calcium (AID 434942;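 active = primary screen inhibitor hit that blocks the TRPC4 channel at some tested dose, yielding a dose curve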); settings: HEK293 TRPC4/mu-opioid cells, DAMGO-evoked Fluo-4 calcium ratio; series mostly up to 20 µM
[10] = biological target: Short transient receptor potential channel 6 (Mus musculus) (UniProt Q61143); test: inhibition of mouse TRPC6 channel, confirmation, selectivity assay for TRPC4 inhibitor project, cell-based, HEK293, membrane potential dye, duplicate (AID 434948;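 active = active in primary screen and both duplicates, each dropping signal beyond three positive-control SD with fluorescence still positive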); settings: HEK293 TRPC6, membrane potential dye fluorescence, at 10 µM, stimulated with maximal-effect acetylcholine; active compounds read high
Sequence of Short transient receptor potential channel 6 (Mus musculus) (Q61143 whole entry, looked up): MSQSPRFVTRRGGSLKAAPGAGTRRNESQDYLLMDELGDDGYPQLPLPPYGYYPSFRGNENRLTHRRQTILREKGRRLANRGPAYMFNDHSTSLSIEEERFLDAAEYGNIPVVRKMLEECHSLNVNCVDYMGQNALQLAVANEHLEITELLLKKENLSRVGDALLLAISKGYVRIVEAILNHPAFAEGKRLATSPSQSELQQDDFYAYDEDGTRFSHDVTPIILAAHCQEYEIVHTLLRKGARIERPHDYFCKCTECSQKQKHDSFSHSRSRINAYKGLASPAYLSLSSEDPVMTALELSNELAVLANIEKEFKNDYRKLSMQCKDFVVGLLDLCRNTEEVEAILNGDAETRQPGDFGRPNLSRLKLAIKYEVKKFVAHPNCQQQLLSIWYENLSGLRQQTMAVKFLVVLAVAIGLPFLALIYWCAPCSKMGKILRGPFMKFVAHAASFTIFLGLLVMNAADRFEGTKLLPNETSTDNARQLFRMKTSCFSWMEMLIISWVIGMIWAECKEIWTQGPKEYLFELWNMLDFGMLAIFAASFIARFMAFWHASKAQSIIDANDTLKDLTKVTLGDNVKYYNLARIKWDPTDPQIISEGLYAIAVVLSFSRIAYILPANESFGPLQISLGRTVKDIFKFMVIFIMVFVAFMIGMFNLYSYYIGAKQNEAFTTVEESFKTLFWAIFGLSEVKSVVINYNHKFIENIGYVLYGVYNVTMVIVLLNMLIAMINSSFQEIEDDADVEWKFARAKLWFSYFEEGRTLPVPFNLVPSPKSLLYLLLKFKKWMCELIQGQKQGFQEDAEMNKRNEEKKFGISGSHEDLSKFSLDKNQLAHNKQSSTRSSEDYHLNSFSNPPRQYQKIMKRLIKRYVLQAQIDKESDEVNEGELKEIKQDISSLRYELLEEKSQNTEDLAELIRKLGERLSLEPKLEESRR

[11] = biological target: Short transient receptor potential channel 6 (Mus musculus) (UniProt Q61143); test: activation of mouse TRPC6 channel, confirmation, selectivity assay for TRPC4 activator project, cell-based, HEK293, membrane potential dye, duplicate (AID 434950;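 active = membrane potential signal rise above negative control mean plus 3 SD in both duplicates, also active in the earlier TRPC4 screen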); settings: HEK293 TRPC6, membrane potential fluorescence, at 10 µM; active compounds read high
[12] = biological target: Short transient receptor potential channel 6 (Mus musculus) (UniProt Q61143); test: TRPC6 potentiation by TRPC4 potentiator hits, confirmation, selectivity assay for TRPC4 potentiator project, HEK293 cells, membrane potential dye, duplicate (AID 434952;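 active = compound raising the membrane signal above positive-control mean plus 3 SD in both repeats, and a primary screen hit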); settings: HEK293 TRPC6, membrane potential dye fluorescence, at 10 µM, maximal acetylcholine added after compound; active compounds read high
[13] = biological target: Short transient receptor potential channel 4 (Mus musculus) (UniProt Q9QUQ5); test: calcium flux activators in TRPC4/5HT1a cells, counter-screen for TRPC4 activator project, cell-based, second counter screen, HEK293 TRPC4/5HT1a, Fluo-4 (AID 434977;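 active = calcium signal rise above buffer-control mean plus 5 SD in both duplicates, and also a hit in the primary screen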); settings: Fluo-4 calcium flux, at 10 µM; active compounds read high
[14] = calcium flux inhibitors in TRPC4/5HT1a cells, confirmation, counter-screen for TRPC4 inhibitor project, cell-based, second counter screen, HEK293 TRPC4/5HT1a, Fluo-4 (AID 434978;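 active = primary screen active whose calcium signal fell more than 3 SD beyond the full-serotonin control mean in both duplicate plates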;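 for outcome: serotonin given first at submaximal then at maximal dose after compound preincubation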); settings: Fluo-4 calcium flux, at 10 µM, serotonin added to trigger calcium flux; active compounds read high
[15] = test system: TRPC4 (mouse), co-expressed with 5HT1a in HEK293; test: calcium flux potentiators in TRPC4/5HT1a cells, confirmation, counter-screen for TRPC4 potentiator project, cell-based, second counter screen, HEK293 TRPC4/5HT1a, Fluo-4 (AID 434979); settings: Fluo-4 calcium flux, at 10 µM, serotonin added at its EC20 dose; active compounds read high
[16] = calcium flux activation in mu-opioid HEK293 cells, confirmation, counter-screen for TRPC4 activator project, cell-based, HEK293 mu-opioid receptor line (AID 449723;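 active = hit in primary screen, with calcium signal over 5 SD above buffer well mean in both duplicates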;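 note: counter screen cells carry the mu-opioid receptor alone and lack TRPC4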); settings: Fluo-4 calcium fluorescence, at 10 µM; active compounds read high
[17] = calcium flux enhancement in mu-opioid HEK293 cells, confirmation, counter-screen for TRPC4 allosteric potentiator project, cell-based, HEK293 mu-opioid receptor line (AID 449724;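 active = calcium signal rise more than 3 SD above the low-dose agonist control mean, in both duplicate plates and the primary screen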); settings: Fluo-4 calcium flux, at 10 µM, compound added before EC20 DAMGO stimulus; active compounds read high

OC(c1ccccc1)(c1ccccc1)C1CCN(C(=S)NC2CCCC2)CC1
inactive: outcome [1] | outcome [2] | outcome [3] | outcome [4] | outcome [5] | outcome [6] | outcome [7] | outcome [8] | outcome [9] | outcome [10] | outcome [11] | outcome [12] | outcome [13] | outcome [14] | outcome [15] | outcome [16] | outcome [17]

COc1ccc(NC(C)=O)cc1NC(C)C(=O)Nc1cc(C(F)(F)F)ccc1N1CCOCC1 (centres undefined)
active: potentiation [15] 14.5%
inactive: outcome [1] | outcome [2] | outcome [3] | outcome [4] | outcome [5] | outcome [6] | outcome [7] | outcome [8] | outcome [9] | outcome [10] | outcome [11] | outcome [12] | outcome [13] | outcome [14] | outcome [16] | outcome [17]

CCOC(=O)C1NN=C(C(=O)c2ccccc2)C1c1ccc(Cl)cc1 (centres undefined)
inactive: outcome [1] | outcome [2] | outcome [3] | outcome [4] | outcome [5] | outcome [6] | outcome [7] | outcome [8] | outcome [9] | outcome [10] | outcome [11] | outcome [12] | outcome [13] | outcome [14] | outcome [15] | outcome [16] | outcome [17]

COc1ccccc1C1/C(=C(\O)c2ccc3c(c2)OCCO3)C(=O)C(=O)N1Cc1cccnc1 (centres undefined)
inactive: outcome [1] | outcome [2] | outcome [3] | outcome [4] | outcome [7] | outcome [8] | outcome [9] | outcome [10] | outcome [11] | outcome [12] | outcome [13] | outcome [15] | outcome [16] | outcome [17]
active: inhibition [5] 82% | inhibition [6] 63% | inhibition [14] 41.7%

Cc1cc(Cl)ccc1OC(C)C(=O)Nc1ccccc1N1CCOCC1 (centres undefined)
active: potentiation [4] 25% | activation [17] 1140%
inactive: outcome [1] | outcome [2] | outcome [3] | outcome [5] | outcome [6] | outcome [7] | outcome [8] | outcome [9] | outcome [10] | outcome [11] | outcome [12] | outcome [13] | outcome [14] | outcome [15] | outcome [16]

CCOc1ccc(CCNC(=O)c2ccc3c(=O)[nH]c4c(C(=O)NC(C)C)sc(=S)n4c3c2)cc1
inactive: outcome [1] | outcome [2] | outcome [5] | outcome [6] | outcome [7] | outcome [8] | outcome [9] | outcome [10] | outcome [11] | outcome [12] | outcome [13] | outcome [14] | outcome [16] | outcome [17]
active: potentiation [3] 9% | potentiation [4] 11% | potentiation [15] 7.91%

Clc1ccc2nc(CN3CCCc4ccccc43)cn2c1
inactive: outcome [1] | outcome [2] | outcome [3] | outcome [5] | outcome [6] | outcome [7] | outcome [8] | outcome [9] | outcome [10] | outcome [11] | outcome [12] | outcome [13] | outcome [14] | outcome [16] | outcome [17]
active: potentiation [4] 12% | potentiation [15] 28%
